From PubChem BioAssay AID504465 (National Center for Advancing Translational Sciences (NCATS), 2011)
Hit rate of the full screen: of about 2,100 compounds, about 210 (10%) were called active. About 53% were inconclusive and are not listed. The call rests on the fitted dose curve; in most records, active means well fitted inhibition curve with a large enough effect; inconclusive means small, poorly fitted or top-dose-only effect, or effect the other way; inactive means no such curve, though single readings can be large or run the other way. This is one part of the list.

test: IN Cell qHTS Assay for Inhibitors of the mTORC1 Signaling Pathway in MEF (Tsc2-/-, p53-/-) Cells: Sytravon; details: phospho-rpS6 immunofluorescence, 24 h; series mostly up to 38.3 µM; further: nearly all actives have a fitted effect of over 60% in size
Excerpt: NIH Molecular Libraries Probe Production Centers Network [MLPCN] NIH Chemical Genomics Center [NCGC] MLPCN Grant: NS059428-01 Assay Submitter (PI): Blenis, John; Hoffman, Greg; Harvard University NCGC Assay Overview: Thee mammalian target of rapamycin (mTOR) is an intracellular serine/threonine kinase Aberrant regulation of mTOR signaling plays a causative role in a number of human diseases, including cancer, benign tumors such as lymphangioleiomyomatosis (LAM) and Tuberous Sclerosis Complex (TSC), and metabolic diseases such as diabetes and obesity. This project aims to identify inhibitors of ribosomal protein S6 (rpS6) phosphorylation. The phosphorylation of rpS6 is a key event downstream of mTOR activation. The assay uses a phospho-specific antibody of phospho-rpS6 to detect inhibitors of mTOR activation. Mutations in the Tsc1 and Tsc2 genes are the underlying genetic lesions responsible for TSC, causing constitutive activation of the mTORC1 pathway and leading to profound effects on cell metabolism. Aberrant metabolism in cancer has recently received significant attention as a target to develop therapeutic agents in the treatment of cancer1. As Tsc2-/- cells have lost the ability to respond to energy and growth factor deprivation, these cells are unable to properly down regulate cellular biosynthetic processes in response to metabolic stress, and are thus extremely sensitive to glucose deprivation-induced death.2 A central goal of this project is to explore the unique cell survival and metabolic properties of cells with Tsc1 or Tsc2 by screening for compounds that selectively target the Tsc2-/- MEFs by screening both Tsc2-/- and WT MEF cell lines. We hope to better understand these aspects of TSC physiology in order to exploit them for therapeutic benefit.
NCGC IN Cell Assay Protocol: For quantitative high throughput analysis of mTORC1 signaling, we developed a cell-based assay for immuno-fluorescence based detection of rpS6 phosphorylation on the Acumen Explorer that will be used a platform for the primary small molecule screen. Mouse embryonic fibroblasts (MEFs) are cultured in 1536-well plates using DMEM + 10% FBS. Twenty-four hrs after plating, test compounds (solubilized in DMSO) are delivered and incubated with the cells for 24 hrs at 37 degree Celsius. Following the incubation, media with compound is aspirated and the cells are fixed in 4% paraformaldehyde (PFA) containing PBS + 0.2% TX-100. Next, PFA is aspirated, cells are washed two times with PBS plus 0.2% TX-100 and the cells are blocked for 1 hr at room temperature (blocking buffer: LiCOR Blocking Buffer plus 0.2% TX-100). This is followed by aspiration and staining with Alexa-488 conjugated-phospho-rpS6 Ser235/236 antibody for 2 hours at room temperature (Cell Signaling Technology # 4803, 1:50 dilution in blocking buffer). Cells are washed two times with PBS plus 0.2% TX-100, and stained with 10 uM propidium iodide (PI) for 20-25 minutes for cell number measurement (1:500 dilution of Hoescht staining is also added for IN Cell imaging). Active wells which are selected (based on Acumen results) are imaged on the IN Cell 1000 (GE Healthcare) using the D360/40X and HQ480/40X excitation filters for the Hoechst and Alexa-488 cytoplasmic stains, respectively. The fluorescence emission filters used were HQ460/40M and HQ535/50M for the Hoechst and Alexa-488 cytoplasmic stains, respectively. The normalized phospho-S6 staining is calculated as the ratio of […] for the single concentration rapamycin control (7.5 nM) and DMSO columns. […] Inhibition of the pathway is defined based on the normalized phospho-S6 intensity in rapamycin treated cells. Each treatment is reported as the % positive cells in the well, where thresholds are defined by selecting wells with the highest and lowest signal and differentiating between the % non-active and % active populations. […]
Potency means the concentration at half of the fitted maximal effect.

Potency, active:
COc1ccc(CCN2C(=O)c3[nH]nc(-c4ccccc4O)c3C2c2cccc(OC)c2)cc1 (stereo unspecified) 20.7 µM, CCCN1CCN(CCCNC(=O)c2cc3c(s2)-c2c(C)cccc2OC3)CC1 18.5 µM, CCS(=O)(=O)c1ncc(Cl)c(C(=O)N2CCN(c3ccc(OC)cc3)CC2)n1 4.65 µM, COc1ccc(-n2nc3c(N4CCCC(C(=O)NCc5ccccc5C)C4)nnc(C)c3c2C)cc1 (stereo unspecified) 5.85 µM, COc1ccc(-n2c(=O)c3ccc(C(=O)NCc4ccc(C)cc4)cc3n(CC(=O)Nc3ccc(F)cc3)c2=O)cc1 14.7 µM, Cc1ccc(Cl)cc1N1CCN(C(=O)c2cnn(-c3ccc(Cl)cc3)c2C2CCNCC2)CC1 13.1 µM, CCC1CCc2nc3sc(C(=O)Nc4ccc(C)cc4)c(N)c3cc2C1 (stereo unspecified) 5.21 µM, Cc1ccc(CN2C(=O)C(O)(CC(=O)c3ccc(C)cc3)c3ccccc32)cc1 (stereo unspecified) 16.5 µM, CC(=O)Nc1ccc(NC(=O)c2nc(S(=O)(=O)Cc3ccc(F)cc3)ncc2Cl)cc1 8.26 µM, CCNC(=O)c1c(NC(=O)c2nc(S(=O)(=O)CC)ncc2Cl)sc2c1CCCC2 2.07 µM, CS(=O)(=O)c1ncc(Cl)c(C(=O)N(Cc2ccc(Cl)cc2)Cc2ccco2)n1 2.33 µM, COc1ccc(CNC(=O)c2cc(-c3ccc(OC)c(OC)c3)nc3n[nH]c(-c4ccc(C)cc4)c23)cc1 14.7 µM, Cc1ccc(Nc2nc(Nc3ccc(C)c(C)c3)nc(N3CCOCC3)n2)cc1C 0.656 µM, COc1ccc(NC(=O)CSc2nc3ccccc3n2Cc2cccc(OC)c2)cc1 11.7 µM, CCOC(=O)c1c(C)[nH]c(CCC(=O)NCCCN2CCN(c3cc(C)ccc3C)CC2)c1C 11.7 µM, Fc1ccc(Nc2nc(Nc3ccc(F)cc3)nc(N3CCOCC3)n2)cc1 0.521 µM

Potency, inactive:
CCOC(=O)c1ccc2c(c1)N(Cc1cccc([N+](=O)[O-])c1)C(=O)c1ccccc1S2, Cc1cccc(Nc2ncc(NC(=O)c3cccc(F)c3)c(Nc3cccc(C)c3)n2)c1, COc1ccc(NC(=O)c2ccco2)cc1NC(=O)COc1ccc(Cl)c(C)c1, COc1ccc(Br)c(C(=O)Nc2cc3c(cc2N2CCCC2)n(C)c(=O)c(=O)n3C)c1, CCCN1C(=O)C(Cc2nc3ccccc3c(=O)n2CC)c2ccccc21 (stereo unspecified), O=C(NCC1CCN(Cc2cccc(Cl)c2)CC1)Nc1ccc(F)c(Cl)c1, COc1ccc(Cl)cc1NC(=O)c1c(NCc2ccc(C)o2)sc2c1CCC(C)C2 (stereo unspecified), Cc1oc2ncnc(N3CCCCC3)c2c1C(=O)N1CCN(c2cccc(Cl)c2)CC1, Cc1ccc(CNCc2c(C(=O)O)n(Cc3ccc(C)cc3)c3cc(C)ccc23)cc1, COc1cccc(-c2cc(C(=O)Nc3ccn(Cc4ccc(C)cc4)n3)no2)c1, CCOc1ccccc1CC1C(=O)Nc2ccc(Br)cc21 (stereo unspecified), Cc1ccc2occ(CC(=O)N(Cc3ccc(Cl)cc3)Cc3ccco3)c2c1, CSc1ncc(Cl)c(C(=O)N(C)c2ccccc2)n1, Cc1ccc(NC(=O)c2c(C)oc3ccc(O)c(CN4CCCCCC4)c23)cc1, Cc1ccc(-c2nc(-c3cccs3)c(-c3cccs3)[nH]2)cc1, O=C(Nc1ccc(F)cc1F)N1CCN(c2ccc(Cl)c(Cl)c2)CC1, Fc1ccc(C2=NC(c3cccc(C(F)(F)F)c3)=Nc3ccccc3N2)cc1, O=C(Nc1ccc(F)cc1)Nc1nnc(SCC(=O)N2CCCCC2)s1, COc1ccc(NS(=O)(=O)c2ccc3c(c2)CCCN3C(=O)C2CCC2)cc1OC, COc1ccccc1C(=O)Nc1nc2ccc(S(=O)(=O)N3CCCC3)cc2s1, COc1ccc(C)cc1NC(=O)c1oc2ccc(S(=O)(=O)N3CCC4(CC3)OCCO4)cc2c1C, CCOc1cc(C2C(C(=O)OC)=C(C)NC3=C2C(=O)c2ccccc23)cc(Br)c1OCC (stereo unspecified), CCCc1cc(=O)oc2cc(C)c3c(-c4ccccc4)c(C)oc3c12, CCOc1ccc(Nc2nc(N)c(C(=O)c3ccccc3Cl)s2)cc1, CC1CCN(S(=O)(=O)c2ccc3nc(Nc4cccc(F)c4)ccc3c2)CC1, CCCS(=O)(=O)N1CC(=O)N(c2ccccc2F)C(C)(C(=O)NC2CCCCCC2)C1 (stereo unspecified), COc1ccc(-c2cc(C(=O)Nc3cccc(O)c3)on2)cc1OC, O=C(CCCn1c(=O)c2ccccc2n(Cc2cccc(Cl)c2)c1=O)NCCc1ccc(Cl)cc1, Cn1ncc2c(NCc3cccc(Cl)c3)ncnc21, CCCN(C(=O)Cn1ncc2c([nH]c3ccc(C)cc32)c1=O)c1ccccc1C, Cc1cccc(C(=O)Nc2c(-c3ccc(F)cc3)nc3ccccn23)c1, COc1ccc(-c2nc(SCC(=O)Nc3c(C)cc(C)cc3C)n[nH]2)cc1, COc1ccc(-c2nc(SCC(=O)NCc3ccccc3Cl)n[nH]2)cc1, Cc1cccc(Cn2c(CNC(=O)c3ccccc3)nc3ccccc32)c1, CCCC1=Nc2cc(C(=O)NCCOC)ccc2Sc2ccccc21, Cc1ccccc1Nc1c(-c2ccc(Cl)s2)nc2cccc(C)n12, CCc1ccc(CNC(=O)c2ccc(NC(=O)N3CCCCc4ccccc43)cc2)cc1, CCc1ccc2oc(C(=O)N(Cc3cccc(Cl)c3)Cc3ccco3)c(C)c2c1, CN(C)C(=O)c1c(NC(=O)c2ccccc2F)sc2c1CCCC2, COc1cccc(C(=O)Nc2ccccc2-c2nnc(-c3cccc(OC)c3)o2)c1, Cc1ccccc1NC(=O)CCn1cnc2onc(-c3ccc(F)cc3)c2c1=O, Cc1cn2c(=O)cc(COC(=O)c3ccc(NC(=O)COc4ccccc4C)cc3)nc2s1, CCN(CC)c1nc2ccccc2nc1C(=O)Nc1ccc(C(C)=O)cc1, CCOC(=O)c1cnc2ccc(C)cc2c1Nc1ccc(OCc2ccccc2Cl)cc1, COc1ccc(NC2=C(c3ccc(C(F)(F)F)cc3)C(=O)c3ccccc32)cc1, O=C(Cn1cc(SCc2ccc(Cl)cc2)c2ccccc21)N1CCCC1, O=C(NCCCc1nc2ccccc2n1Cc1ccc(Cl)cc1)c1ccco1, Cc1ccccc1-c1nc(SCC(=O)N(C)c2ccccc2)c2c(=O)n(C)c(=O)n(C)c2n1, CCOC(=O)Cn1c(=O)n(-c2ccccc2OC)c2nc(-c3ccccc3F)nc(C(N)=O)c21, CN(C)CCNC(=O)c1ccc(-n2c(-c3ccccc3)cc3c2CCCCC3)cc1, Cc1ccc2nc(/C(C#N)=C/c3cccc(Br)c3)[nH]c2c1, CCCn1c2ccccc2c2cnn(CC(=O)N(CCCOC)Cc3ccco3)c(=O)c21, COc1ccc(CNc2oc(/C=C/c3cc(OC)c(OC)c(OC)c3)nc2C#N)cc1, COc1ccccc1NC(=O)C1=C(C)Nc2nc(-c3ccco3)nn2C1c1cccc(C)c1 (stereo unspecified), Cc1oc2ccc(O)c(CN(C)Cc3ccccc3)c2c1C(=O)Nc1cccc(Cl)c1C, COc1cccc(-c2nc3c(c(SCC(=O)Nc4cccc(C)c4C)n2)Cc2c(CO)cnc(C)c2O3)c1, CCc1ccc(NC(=O)c2ccc(F)c(S(=O)(=O)NC3CCCCCC3)c2)cc1, COC(=O)c1cc(C)nc2c1c(=O)nc(SCc1ccccc1Cl)n2C1CC1, CCCS(=O)(=O)c1ncc(Cl)c(C(=O)N2CCN(c3ccc(OC)cc3)CC2)n1, COc1ccc(N2CC(c3nc(-c4cc(OC)c(OC)c(OC)c4)no3)CC2=O)cc1Cl (stereo unspecified), COc1ccc(N2CCN(Cc3nc(-c4ccc(C)cc4)no3)CC2)cc1, CCOC(=O)c1cnc2c(Cl)cc(Cl)cc2c1Nc1cc(C(=O)O)ccc1C, O=c1c(-c2cc(-c3ccc(F)cc3)nc3c2COc2ccc(Cl)cc2-3)coc2ccc(F)cc12, COc1ccccc1NCc1cccn1-c1nnc(N2CCOCC2)s1, CCC(C)NC(=O)c1cc(Sc2cccc(Cl)c2)nc2ccccc12 (stereo unspecified), Cc1ccc(CN2CCCn3nc(C(=O)NCc4ccccc4Cl)cc3C2=O)cc1, Cc1ccccc1CSCCNC(=O)C1CCN(S(=O)(=O)Cc2ccccc2)CC1, Cc1cccc(-n2cnc3cc(C(=O)NC4CCCCCC4)ccc32)c1, COc1ccc(NC(=O)C2CCC(CNS(=O)(=O)c3ccc(Br)s3)CC2)cc1OC (stereo unspecified), O=C(Cn1cc(S(=O)(=O)Cc2cccc(Cl)c2)c2ccccc21)Nc1ccccc1C(F)(F)F, CCOC(=O)c1c(C)oc2ncnc(Nc3cc(Cl)ccc3OC)c12, COc1ccc2c(c1)c(=O)c(C(=O)c1ccc(C)cc1)cn2Cc1ccccc1F, COc1cc(OC)cc(C(=O)Nc2cc3nn(-c4ccccc4)nc3cc2Cl)c1, CC(C)c1ccc(NC(=O)c2cc(S(=O)(=O)NCCc3ccccc3)ccc2F)cc1, CC(C)(C)c1ccc(Oc2nc3ccccn3c(=O)c2/C=C(\C#N)c2nc3ccccc3[nH]2)cc1
